Experimental findings from PubChem BioAssay (EPA / NIEHS) are described below.

Assay [1] deals with Myc proto-oncogene protein (Homo sapiens) (UniProt P01106). Briefly: ATG_Myc_CIS: Attagene CIS-FACTORIAL HepG2 Assay for human Myelocytomatosis (Myc) Proto-Oncogene Transcription Factor (AID 2282990). To be noted: HepG2, Attagene cis-reporter transcription factor activity; actives raise or lower the signal. Summed up: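 After 24 h chemical treatment of HepG2 cells carrying multiplexed cis-regulated reporter constructs, reporter transcripts quantified by RT-PCR and capillary electrophoresis of fluorescent fragments. Gain or loss fitted against DMSO baseline.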
Sequence of Myc proto-oncogene protein (Homo sapiens) (P01106 whole entry, looked up, the tested form may be a part): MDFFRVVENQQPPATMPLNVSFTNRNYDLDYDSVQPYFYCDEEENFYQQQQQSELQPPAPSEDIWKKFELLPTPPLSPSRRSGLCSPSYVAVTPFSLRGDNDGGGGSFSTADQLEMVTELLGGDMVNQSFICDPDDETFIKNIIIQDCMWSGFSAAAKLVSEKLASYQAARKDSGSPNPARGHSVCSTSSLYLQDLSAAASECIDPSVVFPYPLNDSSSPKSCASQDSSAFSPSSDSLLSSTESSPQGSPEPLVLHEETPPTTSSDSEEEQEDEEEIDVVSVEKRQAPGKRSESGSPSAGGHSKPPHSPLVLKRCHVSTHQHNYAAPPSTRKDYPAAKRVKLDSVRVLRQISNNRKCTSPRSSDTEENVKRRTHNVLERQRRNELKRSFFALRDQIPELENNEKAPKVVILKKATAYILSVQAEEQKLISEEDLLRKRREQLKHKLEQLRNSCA

The nature of assay [2]: ATG_NF_kB_CIS: Attagene CIS-FACTORIAL HepG2 Assay for human Nuclear Factor Kappa B (NF-kB) (AID 2282991). To be noted: HepG2 Attagene cis-factorial NF-kB reporter mRNA; actives raise or lower the signal. The procedure, abridged: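 DMSO served as negative control and baseline for bidirectional curve fitting. Transiently transfected HepG2 cells were dosed for 24 h, then reporter transcripts were measured by RT-PCR with capillary electrophoresis detection.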

The nature of assay [3]: ATG_NRF2_ARE_CIS: Attagene CIS-FACTORIAL HepG2 Assay for human Nuclear Factor Erythroid 2 Related Factor 2 (NFR2) response to Antioxidant Response Elements (ARE) (AID 2282992). To be noted: HepG2 Attagene ARE/NRF2 reporter, transcription factor activity; actives raise or lower the signal. Summed up:
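Fluorescence intensity of reporter-specific cDNA fragments, separated by capillary electrophoresis, reflects mRNA induction in transfected HepG2 cells at 24 h. Activity is fitted bidirectionally, DMSO serving as baseline.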

Assay [4] can be described thus: ATG_Oct_MLP_CIS: Attagene CIS-FACTORIAL HepG2 Assay for human Octamer-Binding Transcription Factor (Oct) (AID 2282993). To be noted: HepG2 Attagene cis-factorial Oct reporter, mRNA; actives raise or lower the signal. Summed up:
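Cells of the HepG2 line express promoter-controlled reporter sequences whose mRNA levels, after 24 h treatment, are measured by RT-PCR and capillary electrophoresis. Increases and decreases are scored relative to DMSO.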

Assay [5] deals with Cellular tumor antigen p53 (Homo sapiens) (UniProt P04637). Description: ATG_p53_CIS: Attagene CIS-FACTORIAL HepG2 Assay for human p53 Transcription Factor (AID 2282994). To be noted: HepG2 p53 cis-element reporter, Attagene mRNA; actives raise or lower the signal. Summed up: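 Transiently transfected HepG2 (multiple cis reporter transcription units); exposure 24 h; reporter RNA via RT-PCR, 6-FAM extension, 2 h HpaI digest at 37 C, CE detection; DMSO baseline.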
Sequence of Cellular tumor antigen p53 (Homo sapiens) (P04637 whole entry, looked up): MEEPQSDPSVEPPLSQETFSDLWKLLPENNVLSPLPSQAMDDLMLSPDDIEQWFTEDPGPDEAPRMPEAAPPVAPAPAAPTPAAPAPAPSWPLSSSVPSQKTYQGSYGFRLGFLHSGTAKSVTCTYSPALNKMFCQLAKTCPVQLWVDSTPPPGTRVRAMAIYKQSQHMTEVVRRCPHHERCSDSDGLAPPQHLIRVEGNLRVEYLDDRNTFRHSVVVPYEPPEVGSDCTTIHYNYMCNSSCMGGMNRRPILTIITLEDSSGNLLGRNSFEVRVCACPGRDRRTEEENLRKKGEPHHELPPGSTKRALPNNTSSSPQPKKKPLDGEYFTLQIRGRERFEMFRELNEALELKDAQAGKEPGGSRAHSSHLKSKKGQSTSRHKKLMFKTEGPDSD

Assay [6] has as its target human Peroxisome Proliferator-activated Receptor delta (PPARd), PPARD (gene 5467) (UniProt Q03181). Description: ATG_PPARd_TRANS: Attagene TRANS-FACTORIAL HepG2 Assay for human Peroxisome Proliferator-activated Receptor delta (PPARd) (AID 2283002; active = hit-call score of the fitted dose curve at least 0.9, where 1 is the maximum). Summed up: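 Read-out is induced reporter mRNA, quantified by RT-PCR with fluorescent labelling and capillary electrophoresis after 24 h dosing. Cells are HepG2 transiently carrying multiple GAL4-UAS reporter units driven by exogenous NR-GAL4 chimeras; DMSO serves as baseline.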

Assay [7] concerns the target Retinoic acid receptor alpha (Homo sapiens) (UniProt P10276). Description: ATG_RARa_TRANS: Attagene TRANS-FACTORIAL HepG2 Assay for human Retinoic Acid Receptor alpha (RARa) (AID 2283005; active = hit-call score of the fitted dose curve at least 0.9, where 1 is the maximum). Summed up:
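Reporter transcripts, measured by RT-PCR with fluorescent labeling and capillary electrophoresis after 24 h dosing, reflect activity of an exogenous human RARa–GAL4 fusion in transiently transfected HepG2. Fitted for increase relative to DMSO.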

In assay [8] the target is Nuclear receptor subfamily 1 group I member 2 (Homo sapiens) (UniProt O75469). Description: ATG_PXR_TRANS: Attagene TRANS-FACTORIAL HepG2 Assay for human Pregnane X Receptor (PXR) (AID 2283008; active = hit-call score of the fitted dose curve at least 0.9, where 1 is the maximum). The procedure, abridged: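 Transient HepG2 transfectants carrying multiplexed reporter transcription units; PXR activity read through a Gal4 chimera. 24 h exposure. RT-PCR/CE fluorescence; upward curve fit referenced to DMSO.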
Sequence of Nuclear receptor subfamily 1 group I member 2 (Homo sapiens) (O75469 whole entry, looked up, the tested form may be a part): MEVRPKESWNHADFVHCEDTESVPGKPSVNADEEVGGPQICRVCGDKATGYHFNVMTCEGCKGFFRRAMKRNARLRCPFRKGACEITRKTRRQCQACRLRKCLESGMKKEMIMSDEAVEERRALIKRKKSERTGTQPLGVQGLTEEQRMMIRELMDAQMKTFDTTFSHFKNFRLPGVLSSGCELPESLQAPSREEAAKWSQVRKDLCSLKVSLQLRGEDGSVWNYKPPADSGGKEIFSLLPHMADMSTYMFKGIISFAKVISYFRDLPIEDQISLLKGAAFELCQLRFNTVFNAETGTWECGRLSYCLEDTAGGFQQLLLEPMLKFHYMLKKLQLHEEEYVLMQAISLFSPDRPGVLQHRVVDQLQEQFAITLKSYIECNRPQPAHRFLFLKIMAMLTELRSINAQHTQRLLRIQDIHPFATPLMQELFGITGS

The target of assay [9] is human Retinoic Acid Receptor gamma (RARg), RARG (gene 5916) (UniProt P13631). Briefly: ATG_RARg_TRANS: Attagene TRANS-FACTORIAL HepG2 Assay for human Retinoic Acid Receptor gamma (RARg) (AID 2283009; active = hit-call score of the fitted dose curve at least 0.9, where 1 is the maximum). Summed up:
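Readout: reporter transcript levels via RT-PCR, 6-FAM primer-extension labelling, HpaI digestion and capillary electrophoresis. Cells: HepG2 carrying transfected RARg-GAL4 chimera plus UAS reporter set. Dosing 24 h; DMSO negative control.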

In assay [10] the target is human RAR-related Orphan Receptor beta (RORb), RORB (gene 6096) (UniProt Q92753). Description: ATG_RORb_TRANS: Attagene TRANS-FACTORIAL HepG2 Assay for human RAR-related Orphan Receptor beta (RORb) (AID 2283010; active = hit-call score of the fitted dose curve at least 0.9, where 1 is the maximum). The procedure, abridged: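 HepG2, transient MRTU transfection (GAL4-UAS reporters, exogenous NR-Gal4 chimeras); 24 h compound exposure; total RNA → RT-PCR → 6-FAM primer extension → HpaI digest → CE fluorescence. Positive direction vs DMSO baseline.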
Sequence of human RAR-related Orphan Receptor beta (RORb), RORB (gene 6096) (Q92753 whole entry, looked up, the tested form may be a part): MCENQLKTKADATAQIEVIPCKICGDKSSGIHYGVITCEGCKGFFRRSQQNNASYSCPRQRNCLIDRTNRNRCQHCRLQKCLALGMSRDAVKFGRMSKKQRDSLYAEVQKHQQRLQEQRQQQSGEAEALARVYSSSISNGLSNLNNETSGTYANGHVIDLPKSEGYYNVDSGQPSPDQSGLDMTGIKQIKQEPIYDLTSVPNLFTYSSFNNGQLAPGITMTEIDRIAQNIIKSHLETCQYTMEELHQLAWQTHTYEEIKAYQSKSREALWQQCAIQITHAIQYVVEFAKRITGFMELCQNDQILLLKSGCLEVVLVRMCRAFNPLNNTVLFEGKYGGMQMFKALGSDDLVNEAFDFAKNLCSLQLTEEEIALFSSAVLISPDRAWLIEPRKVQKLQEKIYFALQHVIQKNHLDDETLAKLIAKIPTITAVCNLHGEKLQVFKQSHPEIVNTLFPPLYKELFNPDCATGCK

Assay [11] addresses human RAR-related Orphan Receptor gamma (RORg), RORC (gene 6097) (UniProt P51449). Briefly: ATG_RORg_TRANS: Attagene TRANS-FACTORIAL HepG2 Assay for human RAR-related Orphan Receptor gamma (RORg) (AID 2283011; active = hit-call score of the fitted dose curve at least 0.9, where 1 is the maximum). Summed up:
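Activity is scored as increase in GAL4-UAS reporter mRNA over DMSO, detected by fluorescent RT-PCR and capillary electrophoresis in HepG2 cells transiently expressing a RORg-Gal4 chimera, 24 h after dosing.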

Assay [12] has as its target Retinoic acid receptor RXR-alpha (Homo sapiens) (UniProt P19793). Briefly: ATG_RXRa_TRANS: Attagene TRANS-FACTORIAL HepG2 Assay for human Retinoid X Receptor alpha (RXRa) (AID 2283012; active = hit-call score of the fitted dose curve at least 0.9, where 1 is the maximum). The procedure, abridged:
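Read-out: fluorescent reporter-transcript fragments quantified by capillary electrophoresis after RT-PCR. Transiently transfected HepG2 cells carrying GAL4-UAS reporters and NR-GAL4 chimeras were exposed to chemical for 24 h; activity scored as increase over DMSO.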

Assay [13] concerns the target Peroxisome proliferator-activated receptor gamma (Homo sapiens) (UniProt P37231). Description: ATG_PPARg_TRANS: Attagene TRANS-FACTORIAL HepG2 Assay for human Peroxisome Proliferator-activated Receptor-gamma (PPARg) (AID 2283007; active = hit-call score of the fitted dose curve at least 0.9, where 1 is the maximum). Summed up:
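Chimeric NR-Gal4 transactivation is measured in transiently transfected HepG2 cells by reporter mRNA induction at 24 h. Detection uses RT-PCR with fluorescent labelling and capillary electrophoresis; DMSO defines baseline.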

Assay [14] in a line: BSK_3C_TissueFactor: BioMAP Diversity Plus: 3C Assay for Tissue Factor Biomarker Activity (AID 2282997). To be noted: BioMAP 3C HUVEC, tissue factor biomarker readout; actives raise or lower the signal. Summed up: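 Cells used were primary human umbilical vein endothelial cells. They were dosed with chemical, and after 24 h Tissue Factor was quantified by ELISA. Curves were fitted bidirectionally with DMSO as baseline.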

A short description of assay [15]: BSK_3C_uPAR: BioMAP Diversity Plus: 3C Assay for Urokinase-type plasminogen activator receptor (uPAR) Biomarker Activity (AID 2282998). To be noted: BioMAP 3C HUVEC, uPAR biomarker ELISA; actives raise or lower the signal. Summed up: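 Endothelial primary cells of human umbilical vein origin received test chemical; 24 h later uPAR was assayed by ELISA. Fitting was bidirectional, DMSO as negative control.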
For orientation: In an ELISA, binding on a coated surface is turned into a signal by an enzyme label.

Assay [16] in a line: BSK_3C_VCAM1: BioMAP Diversity Plus: 3C Assay for Vascular cell adhesion molecule 1 (VCAM1) Biomarker Activity (AID 2282999). To be noted: BioMAP 3C HUVEC, VCAM1 ELISA, cytokine-stimulated; actives raise or lower the signal. The procedure, abridged:
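Activity fitted in both directions relative to DMSO, with ELISA measurement of the surface marker on primary HUVEC (3C) at 24 h post-treatment; parallel SRB staining (0.1% SRB, TCA-fixed, 560 nm) flagged overt cytotoxicity.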

Assay [17] in a line: BSK_4H_Eotaxin3: BioMAP Diversity Plus: 4H Assay for Eotaxin 3 Biomarker Activity (AID 2283000).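 As to outcome: CCL26 protein level quantified by ELISA in parallel with SRB cytotoxicity check.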 To be noted: primary human endothelial cells (HUVEC); actives raise or lower the signal. The procedure, abridged: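 Endothelial primary cells (human umbilical vein) exposed to compound for 24 h. ELISA detection of Eotaxin-3.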
The target in assay [18] is human Peroxisome Proliferator-activated Receptor alpha (PPARa), PPARA (gene 5465) (UniProt Q07869). Briefly: ATG_PPARa_TRANS: Attagene TRANS-FACTORIAL HepG2 Assay for human Peroxisome Proliferator-activated Receptor alpha (PPARa) (AID 2283001; active = hit-call score of the fitted dose curve at least 0.9, where 1 is the maximum;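 as to AC50: potency for gain of reporter signal over DMSO so agonist or activator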). Summed up: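 Transfected HepG2 cells treated with test chemical for 24 h. RNA isolated, reverse-transcribed with oligo(dT), PCR-amplified, FAM-labelled and HpaI-digested. Fragments sized by capillary electrophoresis; gain-of-signal fit relative to DMSO.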
Sequence of human Peroxisome Proliferator-activated Receptor alpha (PPARa), PPARA (gene 5465) (Q07869 whole entry, looked up, the tested form may be a part): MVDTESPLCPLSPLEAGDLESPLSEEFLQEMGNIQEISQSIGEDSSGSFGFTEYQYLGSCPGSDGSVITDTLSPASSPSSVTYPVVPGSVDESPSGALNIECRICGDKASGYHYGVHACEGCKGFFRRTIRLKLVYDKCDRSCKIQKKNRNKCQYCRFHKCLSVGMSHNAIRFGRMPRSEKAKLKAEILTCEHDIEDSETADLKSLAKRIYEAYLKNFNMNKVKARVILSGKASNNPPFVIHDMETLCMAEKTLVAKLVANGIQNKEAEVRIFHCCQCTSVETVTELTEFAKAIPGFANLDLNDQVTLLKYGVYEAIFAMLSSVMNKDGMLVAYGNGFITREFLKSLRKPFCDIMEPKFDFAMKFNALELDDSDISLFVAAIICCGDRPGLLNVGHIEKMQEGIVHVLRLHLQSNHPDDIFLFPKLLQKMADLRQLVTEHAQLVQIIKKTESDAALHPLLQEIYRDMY

Read-out in assay [19]: Intercellular Adhesion Molecule 1 (ICAM1), ICAM1 (gene 3383)
Description: BSK_3C_ICAM1: BioMAP Diversity Plus: 3C Assay for Intercellular Adhesion Molecule 1 (ICAM1) Biomarker Activity (AID 2283003). To be noted: primary human endothelial cells (HUVEC); actives raise or lower the signal. The procedure, abridged:
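ELISA read-out of ICAM-1; HUVEC (primary human), 3C system, 24 h post-dosing; bidirectional fit vs DMSO baseline.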

A short description of assay [20]: BSK_3C_Proliferation: Cell Proliferation Assessment in the BioMAP Diversity Plus: 3C Assay (AID 2283006).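 As to AC50: potency may reflect either rise or fall in cell number versus DMSO.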 To be noted: primary human endothelial cells (HUVEC). Summed up:
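HUVEC, sub-confluent; 48 h chemical exposure; 10% TCA fix, 0.1% SRB stain, A560 total protein. Gain or loss of signal fitted both directions vs DMSO control.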

Inconclusive results are not listed. Activity calls are given as the source filed them. The calls were made as follows, unless noted: active = hit-call score of the fitted dose curve at least 0.9, where 1 is the maximum; inactive = score below 0.9.

Sequence of Retinoic acid receptor alpha (Homo sapiens) (P10276 whole entry, looked up, the tested form may be a part): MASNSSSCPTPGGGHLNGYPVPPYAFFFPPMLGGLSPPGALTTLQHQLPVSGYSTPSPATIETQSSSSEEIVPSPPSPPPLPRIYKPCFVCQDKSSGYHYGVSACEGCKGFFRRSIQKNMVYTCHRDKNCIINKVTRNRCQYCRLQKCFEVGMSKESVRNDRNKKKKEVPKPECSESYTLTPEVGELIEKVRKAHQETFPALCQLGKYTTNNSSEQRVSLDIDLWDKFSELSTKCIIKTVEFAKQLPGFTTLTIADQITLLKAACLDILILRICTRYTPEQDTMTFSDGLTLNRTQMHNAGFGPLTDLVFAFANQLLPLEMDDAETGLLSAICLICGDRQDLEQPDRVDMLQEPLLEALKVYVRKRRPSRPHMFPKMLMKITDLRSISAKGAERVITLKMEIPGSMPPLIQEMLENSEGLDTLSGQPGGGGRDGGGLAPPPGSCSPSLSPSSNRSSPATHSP
Sequence of Peroxisome proliferator-activated receptor gamma (Homo sapiens) (P37231 whole entry, looked up, the tested form may be a part): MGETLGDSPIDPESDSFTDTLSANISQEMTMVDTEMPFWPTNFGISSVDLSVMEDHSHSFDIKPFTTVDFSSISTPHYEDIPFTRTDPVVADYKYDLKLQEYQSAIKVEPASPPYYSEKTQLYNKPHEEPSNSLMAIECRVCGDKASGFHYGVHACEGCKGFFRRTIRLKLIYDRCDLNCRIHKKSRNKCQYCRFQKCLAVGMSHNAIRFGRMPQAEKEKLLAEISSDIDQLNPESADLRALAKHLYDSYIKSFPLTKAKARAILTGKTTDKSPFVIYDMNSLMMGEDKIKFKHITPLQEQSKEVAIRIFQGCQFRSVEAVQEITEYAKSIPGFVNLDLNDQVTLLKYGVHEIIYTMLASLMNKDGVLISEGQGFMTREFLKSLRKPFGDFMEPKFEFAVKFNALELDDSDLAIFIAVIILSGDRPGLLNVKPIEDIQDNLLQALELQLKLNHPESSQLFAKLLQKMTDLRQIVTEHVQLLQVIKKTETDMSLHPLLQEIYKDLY
Sequence of Retinoic acid receptor RXR-alpha (Homo sapiens) (P19793 whole entry, looked up, the tested form may be a part): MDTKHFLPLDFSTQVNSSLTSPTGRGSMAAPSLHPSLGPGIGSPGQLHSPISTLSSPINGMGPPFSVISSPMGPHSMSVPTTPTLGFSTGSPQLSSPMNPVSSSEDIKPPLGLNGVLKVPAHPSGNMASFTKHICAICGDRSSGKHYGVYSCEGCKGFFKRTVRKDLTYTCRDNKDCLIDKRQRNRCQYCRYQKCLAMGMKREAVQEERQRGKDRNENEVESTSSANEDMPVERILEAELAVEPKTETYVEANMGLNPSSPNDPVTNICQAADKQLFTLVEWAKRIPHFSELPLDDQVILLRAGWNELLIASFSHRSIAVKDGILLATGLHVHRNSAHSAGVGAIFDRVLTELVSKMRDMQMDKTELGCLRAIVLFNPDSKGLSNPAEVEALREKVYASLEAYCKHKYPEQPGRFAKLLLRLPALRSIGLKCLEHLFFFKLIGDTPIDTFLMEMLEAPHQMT
Sequence of human RAR-related Orphan Receptor gamma (RORg), RORC (gene 6097) (P51449 whole entry, looked up, the tested form may be a part): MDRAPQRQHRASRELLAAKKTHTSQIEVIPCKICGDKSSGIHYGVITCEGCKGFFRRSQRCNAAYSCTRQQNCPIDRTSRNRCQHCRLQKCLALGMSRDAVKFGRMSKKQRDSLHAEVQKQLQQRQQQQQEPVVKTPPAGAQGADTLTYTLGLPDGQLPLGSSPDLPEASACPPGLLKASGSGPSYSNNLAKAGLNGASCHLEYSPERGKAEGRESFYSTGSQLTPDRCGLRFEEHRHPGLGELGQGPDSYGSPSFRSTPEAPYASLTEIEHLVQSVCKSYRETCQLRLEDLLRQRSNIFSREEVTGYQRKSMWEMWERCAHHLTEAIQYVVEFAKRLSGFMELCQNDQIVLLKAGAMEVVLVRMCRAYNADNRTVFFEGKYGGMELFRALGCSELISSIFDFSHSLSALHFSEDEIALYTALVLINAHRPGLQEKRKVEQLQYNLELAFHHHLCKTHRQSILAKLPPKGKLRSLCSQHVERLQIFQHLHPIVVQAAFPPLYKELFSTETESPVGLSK
Sequence of human Peroxisome Proliferator-activated Receptor delta (PPARd), PPARD (gene 5467) (Q03181 whole entry, looked up, the tested form may be a part): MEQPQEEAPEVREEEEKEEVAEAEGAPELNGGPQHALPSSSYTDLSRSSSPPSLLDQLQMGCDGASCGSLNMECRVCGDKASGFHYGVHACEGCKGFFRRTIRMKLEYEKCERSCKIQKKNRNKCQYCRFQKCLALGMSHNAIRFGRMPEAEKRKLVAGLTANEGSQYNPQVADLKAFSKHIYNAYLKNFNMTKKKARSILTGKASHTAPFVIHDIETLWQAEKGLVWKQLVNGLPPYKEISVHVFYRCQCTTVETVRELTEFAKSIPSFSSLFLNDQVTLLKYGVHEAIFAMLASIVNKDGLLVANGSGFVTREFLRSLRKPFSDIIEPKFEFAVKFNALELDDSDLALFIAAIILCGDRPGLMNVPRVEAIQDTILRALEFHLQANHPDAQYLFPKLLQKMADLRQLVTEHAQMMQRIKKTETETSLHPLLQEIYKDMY

In the case of `O=P(O)(O)CN(CP(=O)(O)O)CP(=O)(O)O`, the compound was called inactive in [1], in [2], in assay [3], in [4], in [5] and in assay [6]. Besides, the compound was classed as inactive in [7], in assay [8], in [9], in assay [10], in assay [11] and in assay [12].

Take `CCOC(=O)Nc1cccc(OC(=O)Nc2ccccc2)c1`: the result in assay [1], in [2], in [4], in assay [5], in [6] and in [7] was inactive. For the same compound, the outcome in assay [13] and in assay [8] was inactive. For the same compound, the AC50 – broadly, the midpoint of the concentration-response curve, whichever way the signal moves – in assay [3] was 17.2 µM (active).

In the case of `Cc1ccccc1C(=O)Nc1cccc(OC(C)C)c1`, the call in [1], in assay [2], in assay [4], in [5], in [6] and in assay [12] was inactive. The AC50 was 57.3 µM (active) in [3], 27.9 µM (active) in assay [13] and 2.62 µM (active) in assay [8].

In the case of `COP(=S)(OC)Oc1ccc(Sc2ccc(OP(=S)(OC)OC)cc2)cc1`, the compound was called inactive in assay [1], in assay [4], in [5], in assay [14], in [16] and in assay [6]. In addition, the result in assay [19], in assay [9], in [11] and in [12] was inactive. Also, the AC50 in assay [3] was 3.58 µM (active); in assay [15] it was 20 µM (active); in [17], 20 µM (active); in assay [18], 22.7 µM (active); in [20] it was 15.7 µM (active); in assay [13] it was 13.7 µM (active). The AC50 in [8] was 4.45 µM (active).

In the case of `COc1ccc(C=O)cc1OC`, the call in assay [1], in assay [3], in assay [4], in assay [5], in assay [18] and in [10] was inactive. Also, the result in [11] and in assay [12] was inactive.

In the case of `O=C(O)C(Cl)(Cl)Cl`, the result in assay [1], in [3], in assay [4], in assay [5], in assay [14] and in assay [15] was inactive. Further, the outcome in assay [16], in assay [17], in assay [18], in assay [19], in [7] and in assay [20] was inactive. Moreover, the outcome in assay [8], in assay [10], in [11] and in assay [12] was inactive.
